Screening data as filed in PubChem.
KCNQ2 block – rat KCNQ2 potassium channel inhibitors, primary screen, cell-based, CHO-K1, FluxOR thallium flux, B-score. Potassium voltage-gated channel subfamily KQT member 2 (Rattus norvegicus), O88943. 20 min; active compounds read low. B-score at 10 µM. 1.1% of 310,000 active. AID 2156, 2009;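 active means fluorescence ratio B-score at most minus 3 library SDs, with starting brightness B-score within 2 library SDs, cut at about -5.5 in these data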
Target sequence (O88943 whole entry, looked up): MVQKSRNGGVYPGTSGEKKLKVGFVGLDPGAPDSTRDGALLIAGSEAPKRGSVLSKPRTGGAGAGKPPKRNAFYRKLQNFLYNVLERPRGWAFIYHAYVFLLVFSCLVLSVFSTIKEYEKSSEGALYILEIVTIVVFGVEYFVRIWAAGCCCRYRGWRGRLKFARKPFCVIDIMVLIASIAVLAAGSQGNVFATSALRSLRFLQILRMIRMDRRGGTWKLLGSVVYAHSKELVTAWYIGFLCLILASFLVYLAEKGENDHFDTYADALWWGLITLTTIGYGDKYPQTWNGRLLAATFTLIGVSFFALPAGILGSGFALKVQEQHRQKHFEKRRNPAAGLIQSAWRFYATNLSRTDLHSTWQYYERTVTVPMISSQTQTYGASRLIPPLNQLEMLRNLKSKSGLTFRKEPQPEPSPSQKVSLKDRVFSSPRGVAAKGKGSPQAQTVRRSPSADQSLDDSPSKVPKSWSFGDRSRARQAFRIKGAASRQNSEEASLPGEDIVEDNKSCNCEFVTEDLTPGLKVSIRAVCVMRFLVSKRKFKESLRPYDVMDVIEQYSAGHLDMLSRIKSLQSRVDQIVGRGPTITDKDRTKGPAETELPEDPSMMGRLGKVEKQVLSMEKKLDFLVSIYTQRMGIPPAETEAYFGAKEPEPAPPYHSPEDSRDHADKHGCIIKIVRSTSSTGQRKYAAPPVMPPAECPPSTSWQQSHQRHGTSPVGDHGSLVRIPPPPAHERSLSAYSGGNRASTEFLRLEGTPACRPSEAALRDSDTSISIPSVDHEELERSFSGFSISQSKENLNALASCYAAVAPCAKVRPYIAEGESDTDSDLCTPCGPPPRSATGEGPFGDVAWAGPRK
KCNQ2 pot – potentiators of rat KCNQ2 potassium channel; Potassium voltage-gated channel subfamily KQT member 2 (Rattus norvegicus), O88943; 0.54% of 310,000 active; CHO-K1 KCNQ2, FluxOR thallium flux fluorescence; active compounds read high; AID 2239, 2010; B-score at 10 µM;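 active means fluorescence ratio B-score at least 3 SD of library B-scores, with initial fluorescence B-score within 3 of them, cut at about 5.3 in these data; same plate scores as AID 2156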;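 further: B-score of peak minus minimum over baseline fluorescence ratio after K+ and Tl+ stimulus; positive B-score means potentiation of KCNQ2 with more thallium influx and brighter signal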
* hit, by the source's call. Sampled rows, rich in hits. Any-hit rate of the full collection: about 1.6%.

Screening NC1=NC[C@H](Cc2ccc(O)cc2)N1CCCCC1CCCCC1 returned KCNQ2 block inactive and KCNQ2 pot 0.01.
COc1ccccc1NC(=O)N1CCCC(c2nc3c(nnn3Cc3ccc(C)cc3)c(=O)[nH]2)C1 (stereo not given) was read as KCNQ2 block -6.24* and KCNQ2 pot -6.24.
Screening CSc1ccccc1OCc1cc(C(=O)N(C)Cc2ccncn2)no1 returned KCNQ2 block inactive and KCNQ2 pot 0.56.
Cc1cccc(N2CCN(C(=O)C3(S(=O)(=O)c4ccc(Cl)cc4)CC3)CC2)c1C was read as KCNQ2 block -6.25* and KCNQ2 pot -6.25.
COc1ccc(NC(=O)CN(C)C(=O)c2ccc(-c3ccccc3Cl)o2)cc1 was read as KCNQ2 block inactive.
COc1ccc(Cl)cc1NC(=O)CN1C(=O)CC(C)S(=O)(=O)c2ccccc21 (stereo not given) was read as KCNQ2 block inactive and KCNQ2 pot 1.1.
Screening Cc1sc2nc(CN3CCN(c4ccc(O)cc4)CC3)[nH]c(=O)c2c1C returned KCNQ2 block inactive and KCNQ2 pot 0.07.
`CCOC(=O)CSc1nc2sc(C)c(C)c2c(=O)[nH]1` gave KCNQ2 block inactive and KCNQ2 pot 1.09.
Screening COc1ccc(-c2cc(C(F)(F)F)nc(N3CCN(c4ccc(F)cc4)CC3)n2)cc1OC returned KCNQ2 block inactive and KCNQ2 pot 0.7.
For CCN(Cc1ccccc1)C(=O)c1cc(-c2ccc(OC)c(OC)c2)nc2ccccc12 the results were KCNQ2 block -6.42* and KCNQ2 pot -6.42.
Screening CCOc1ccc(N(CC(=O)NC2CCCCC2)C(=O)CCC(=O)Nc2nc(C)cs2)cc1 returned KCNQ2 block inactive.
For O=[N+]([O-])c1ccc(CN2CCN(c3ccc([N+](=O)[O-])cc3)CC2)cc1 the results were KCNQ2 block inactive.
For COc1ccc2oc(C(=O)N(C)Cc3ccc4c(c3)OCCO4)c(C)c2c1 the results were KCNQ2 block -6.71* and KCNQ2 pot -6.71.
CCN(CC)C(=O)/C(=C\c1ccc2c(c1)OCO2)NC(=O)c1ccc(Br)cc1 was read as KCNQ2 block -6.51* and KCNQ2 pot -6.51.
Screening CCOc1cc(C(=O)CSc2nnc(CNc3ccc(Cl)cc3)o2)ccc1NC(=O)CC returned KCNQ2 block inactive and KCNQ2 pot 6.18*.
Screening C=CCC1(C#N)C(SC)=NC2=C(C(=O)CC(C)(C)C2)C1c1ccc(Br)cc1 (stereo not given) returned KCNQ2 block -6.57* and KCNQ2 pot -6.57.
Cc1ccc(Sc2ccc(C(=O)N3CCOCC3)cc2[N+](=O)[O-])cc1 was read as KCNQ2 block inactive and KCNQ2 pot 1.37.
Screening O=C(C1CC(=O)N(c2ccc3c(c2)OCCO3)C1)N1CCN(c2cccc(C(F)(F)F)c2)CC1 (stereo not given) returned KCNQ2 block inactive and KCNQ2 pot 0.06.
Screening O=C(COc1ccccc1F)Nc1ccc(S(=O)(=O)Nc2nccs2)cc1 returned KCNQ2 block inactive and KCNQ2 pot 0.23.
Cn1nc(C(F)(F)F)c(/C=N/OC(=O)c2ccccc2Cl)c1SCc1ccccc1Cl was read as KCNQ2 block -5.95* and KCNQ2 pot -5.95.
O=C(Nc1nc(=S)ss1)c1ccc(Cl)cc1Cl was read as KCNQ2 block inactive and KCNQ2 pot 17.1*.
Screening CCCCN1C[C@H](C)[C@@H](CC(=O)NCc2ccccc2)C1=O returned KCNQ2 block inactive and KCNQ2 pot 0.09.
For O=C(NCCS(=O)(=O)NCc1ccc2c(c1)OCO2)c1ccccc1 the results were KCNQ2 block inactive.
For CCc1cccc(C)c1NC(=O)COC(=O)c1cc([N+](=O)[O-])ccc1N1CCOCC1 the results were KCNQ2 block inactive and KCNQ2 pot 0.75.
For CC(=O)Oc1c(-c2ccco2)oc2ccccc2c1=O the results were KCNQ2 block inactive and KCNQ2 pot 5.91*.
O=C(Nc1cccc(-c2cn3c(n2)SCC3)c1)c1ccc(Br)o1 was read as KCNQ2 block inactive.
Screening CCCCC1(Cc2cccc([N+](=O)[O-])c2)C(=O)N(c2ccccc2)N(c2ccccc2)C1=O returned KCNQ2 block -6.93* and KCNQ2 pot -6.93.
Screening Cc1ccccc1-c1nnn(CC(=O)N(C)CC(=O)Nc2ccccc2C(F)(F)F)n1 returned KCNQ2 block inactive and KCNQ2 pot 1.23.
For N#Cc1nc(Cc2cccc3ccccc23)oc1NCCCn1ccnc1 the results were KCNQ2 block inactive and KCNQ2 pot 0.19.
For C[C@@H](NCCc1ccc(O)cc1)[C@@H](O)c1ccc(O)cc1 the results were KCNQ2 block inactive and KCNQ2 pot 0.08.
For COc1ccccc1CCNC(=O)c1ccc(Br)s1 the results were KCNQ2 block -6.34* and KCNQ2 pot -6.34.
Screening CC[C@H](C)[C@H](NC(N)=O)C(=O)Nc1ccccc1F returned KCNQ2 block inactive.
For Cc1ccn2c(=O)nc(SCC(=O)NCCc3ccccc3)nc2c1 the results were KCNQ2 block inactive.
Screening Cc1ccc(-c2nc(SC(C)C(=O)N3CCOCC3)n[nH]2)cc1 (stereo not given) returned KCNQ2 block inactive and KCNQ2 pot 1.68.
Nc1ccc2nc(-c3ccc(Cl)cc3)[nH]c2c1 was read as KCNQ2 block inactive and KCNQ2 pot 0.01.
Cn1cc(C(C[N+](=O)[O-])c2ccccc2)c2ccccc21 (stereo not given) was read as KCNQ2 block inactive.
O=S(=O)(NC1c2cccc3cccc(c23)C1Sc1ncccn1)c1ccccc1 (stereo not given) was read as KCNQ2 block -6.41* and KCNQ2 pot -6.41.
O=[N+]([O-])c1cccc(/C=N/N2CCN(Cc3ccccc3)CC2)c1 was read as KCNQ2 block inactive.
COc1ccccc1C(=O)NCCOc1ccc(C(C)(C)C)cc1 was read as KCNQ2 block -5.78* and KCNQ2 pot -5.78.
For NC(=NCCc1c[nH]c2ccccc12)NS(=O)(=O)c1ccc(F)cc1 the results were KCNQ2 block inactive and KCNQ2 pot 0.95.
c1ccc(CC2CCN(C(c3cccs3)c3nnnn3C3CCCC3)CC2)cc1 (stereo not given) was read as KCNQ2 block inactive.
Screening CCC(C)N(C(=O)Cn1nnc(-c2ccc(F)cc2)n1)C1CCS(=O)(=O)C1 (stereo not given) returned KCNQ2 block inactive and KCNQ2 pot 1.03.
For CCC(=Nc1ccccc1OC)C1=C(O)CC(c2ccccc2)CC1=O (stereo not given) the results were KCNQ2 block -5.76* and KCNQ2 pot -5.76.
Screening Cc1cccc(NS(=O)(=O)c2cccc(C(=O)NCCCN3CCOCC3)c2)c1 returned KCNQ2 block inactive and KCNQ2 pot 0.05.
`O=C(c1ccccn1)N(Cc1ccco1)C1(C(=O)NC2CCCC2)CCCCC1` gave KCNQ2 block inactive.
Screening Cc1ccsc1C(=O)N1CC=C(c2ccccc2)CC1 returned KCNQ2 block inactive.
For C(#Cc1ccccc1)CN1CCN(c2ccccn2)CC1 the results were KCNQ2 block inactive and KCNQ2 pot 0.75.
`COc1cccc(C(=O)Nc2cccc3ccccc23)c1OC` gave KCNQ2 block -6.19* and KCNQ2 pot -6.19.
COc1cccc(OCc2cc(C3Nc4ccccc4C(=O)N3Cc3ccco3)ccc2OC)c1 (stereo not given) was read as KCNQ2 block -5.87* and KCNQ2 pot -5.87.
For Cc1cc(NC(=O)CCN2CCC(C)CC2)ccc1Br the results were KCNQ2 block inactive and KCNQ2 pot 1.37.
`O=C(CSc1nnc(COc2ccc(Cl)cc2)o1)N1CCCC1` gave KCNQ2 block inactive and KCNQ2 pot 0.93.
For O=[N+]([O-])c1cc(S(=O)(=O)NCCN2CCOCC2)ccc1Cl the results were KCNQ2 block inactive.
For CCOC(=O)c1ccc(N2C(=O)C(C)=C(C)C2=O)cc1 the results were KCNQ2 block inactive.
